High-throughput results: PubChem, several laboratories
KLK7 zymogen act = activators of human kallikrein-7 zymogen; purified proKLK7, EDANS-DABCYL substrate fluorescence; 100% is mature enzyme control, 0% vehicle; P49862; 370,000 tested, 0.9% active; activation, % at 7 µM; AID 652039;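 active = activation above the mean of all tested compounds plus 3 SD, computed per campaign excluding outliers beyond control limits, cut at about 13% in these data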
Target sequence (P49862 whole entry, looked up): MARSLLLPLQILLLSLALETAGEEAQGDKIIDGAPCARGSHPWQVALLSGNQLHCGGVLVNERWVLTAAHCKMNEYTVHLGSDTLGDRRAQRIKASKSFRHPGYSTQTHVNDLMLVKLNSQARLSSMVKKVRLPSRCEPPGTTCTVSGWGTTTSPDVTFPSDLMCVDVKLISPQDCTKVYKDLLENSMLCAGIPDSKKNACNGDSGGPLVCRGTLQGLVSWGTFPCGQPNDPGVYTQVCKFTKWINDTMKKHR
HIF activator = HIF pathway transcriptional activation. U2OS HRE-luciferase reporter, luminescence; normalized: DMSO 0%, desferrioxamine 100%. activation, % at 7.5 µM (by protocol). 300,000 tested, 0.32% active. AID 1910;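 active = mean activation of at least 10% of the iron chelator positive control signal, with at least half of replicates also reaching 10%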
GC-A act = GC-A (human) enzyme activation; 370,000 tested, 0.14% active; activation, % at 10 µM; HEK293 GC-A cells, cGMP TR-FRET, EC30 ANP; 0% at EC30 ANP, 100% saturating ANP; in the data active = activation above about 40%
GC-B act = GC-B (human) receptor activation; HEK293-GC-B cells, CNP EC30, cGMP TR-FRET; 0% at EC30 CNP, 100% saturating CNP; AID 1920062; activation, % at 10 µM; 370,000 tested, 0.11% active;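 active = activation at 10 µM reaching about 35% in either raw or pattern-adjusted values, limit read from the data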
proKLK7 act conf = confirmation of human kallikrein-7 zymogen activators | shares compounds with KLK7 zymogen act | activation, % at 7 µM | purified proKLK7, EDANS-DABCYL substrate fluorescence; scaled: vehicle 0, mature enzyme 100 | 3,200 tested, 68% active | AID 686949;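 active = activation, as change over the incubation, above the mean of all tested compounds plus 3 SD, cut at about 13% in these data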
EDANS-DABCYL int = fluorescence interference counter-screen for KLK7 activators. shares compounds with KLK7 zymogen act. activation, % at 7 µM. AID 686952. EDANS-DABCYL substrate fluorescence interference, no enzyme, 4 h; solvent 0%, active enzyme control 100%. 3,200 tested, 80% active;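 active = activation above the all-compound mean plus 3 SD, ignoring values outside control-based bounds, cut at about 4.8% in these data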;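 note: value is the 4 h activation minus the activation read at time zero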
K7 EDANS ctr = optically interferes with EDANS-DABCYL fluorescence, kallikrein-7 activator counter-screen. shares compounds with KLK7 zymogen act. EDANS-DABCYL peptide fluorescence interference, no enzyme. EC50, µM. 250 tested, 20% active. AID 720493;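 active = compounds that raise the fluorescence signal in this interference counterscreen, with EC50 at or below 10 µM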;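 note: intact quenched peptide substrate alone read at 355 nm excitation and 520 nm emission; signal is fluorescence gain from T0 to T4 after four hours at room temperature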
* hit, by the source's call; nt = not tested or not shown. Hits are enriched below; roughly 1.3% of the tested compounds scored in any of these assays.

SMILES	KLK7 zymogen act	HIF activator	GC-A act	GC-B act	proKLK7 act conf	EDANS-DABCYL int	others
CC(C)c1ccc(/C=C2\Oc3c(ccc(O)c3CN3CCN(C)CC3)C2=O)cc1	37.9*	0.0	4.9	1.8	-16.5	-26.4
C=C1C(=O)[C@]23C[C@H]1CCC2[C@@]1(C)C(C[C@@H]3O)[C@](C)(C(=O)OC)CC[C@@H]1O (stereo not given in full)	0.1	nt	16.3	10.9	nt	nt
COc1ccc(-c2cc3ccc(OCC(C)=O)cc3oc2=O)cc1	27.2*	1.2	13.2	-7.0	-6.7	-4.1
Cc1cc(C)cc(NC(=O)OC2CC3CC2[C@H]2CCCCN2[C@H]3Cc2ccccc2)c1 (stereo not given in full)	0.3	nt	-8.7	-1.8	nt	nt
CCN1C(=O)/C(=C2\SC(=S)N(CCCOC)C2=O)c2ccccc21	19.7*	-0.3	-1.0	0.4	0.6	1.0
Cc1oc2cc(O)ccc2c(=O)c1-c1ccccc1	-18.9	0.0	3.9	-3.7	nt	nt
CCOC(=O)CC[C@H]1CC[C@]2(CCCN(C(=O)C(C)(C)C)C2)O1	-1.1	nt	2.0	5.5	nt	nt
Cc1nn(CC(=O)OCC(=O)NCCc2ccc(F)cc2)c(C)c1[N+](=O)[O-]	0.5	nt	0.1	3.3	nt	nt
C[C@H]1CN(C(=O)OC(C)(C)C)CCN1c1ccc(N2CCS(=O)(=O)CC2)c(C#N)c1	0.9	nt	0.4	-0.1	nt	nt
COCCNC(=O)c1cc2c(=O)n3cccc(C)c3nc2n(Cc2ccncc2)c1=N	140.7*	-0.2	10.8	-0.2	43.7*	54.2*
COc1ccc(-c2c(Cc3ccccc3)nc(NC(=O)c3ccccc3)n2Cc2ccc(OC)cc2OC)cc1	-12.4	nt	5.7	-2.5	nt	nt
CCOC(=O)[C@]12CCCC=C1N(Cc1ccc(OC)cc1)C(=O)[C@@H]2CC(=O)N1CCSCC1	-0.1	nt	-4.5	3.2	nt	nt
O=C(NCCc1ccc(F)cc1)c1coc(=O)c(Br)c1	12.7*	1.3	8.9	0.9	30.2*	29.4*
COc1cccc(NC(=O)N2CC[C@@H]3[C@H]2c2cc(-c4cccc(C#N)c4)ccc2N(C)[C@@H]3CO)c1	-6.8	nt	-2.0	1.9	nt	nt
O=C(O)c1ccc(-n2nc(-c3ccccc3O)nc2-c2ccccc2O)cc1	0.2	nt	1.3	-8.8	nt	nt
COCCCn1c(=N)c(C(=O)NCc2ccc3c(c2)OCO3)cc2c(=O)n3cccc(C)c3nc21	0.2	nt	7.5	-4.8	nt	nt
CCn1nc(NC(C)=O)c2cc3cccc(C)c3nc21	2.3	-0.3	-1.4	4.6	nt	nt
Nc1ccc(-c2nc3ncccc3o2)c(O)c1	21.0*	3.3	-2.3	0.1	22.1*	20.9*
CCCC(NC(=O)COc1cc2c(c3oc(=O)c(C)c(C)c13)CCC(C)(C)O2)C(=O)O (stereo not given)	-1.7	-23.6	5.2	2.5	nt	nt
CCCCn1c(=NC(=O)c2cccnc2)c(C(=O)OCC)cc2c(=O)n3ccccc3nc21	4.4	-0.3	1.2	6.1	nt	nt
Cc1c(C)c2c(OCC(=O)NCC(O)c3ccccc3)cc3c(c2oc1=O)CCC(C)(C)O3 (stereo not given)	-2.1	0.3	4.0	-4.0	nt	nt
C/C=C/C(=O)N1CCC(C(=O)NC2CCCc3ccccc32)CC1 (stereo not given)	-0.3	nt	3.2	-0.8	nt	nt
COc1ccc(S(=O)(=O)NCCc2ccccn2)cc1	0.6	nt	2.3	-6.1	nt	nt
COC(CNC(=O)c1ccc2nc3ccccc3c(=O)n2c1)OC	27.9*	1.8	10.9	-1.6	61.6*	68.4*
Cc1c(C)c2c(OCC(=O)N[C@@H](Cc3ccccc3)C(=O)O)cc3c(c2oc1=O)CCC(C)(C)O3	55.9*	0.0	2.7	2.4	58.5*	58.0*
SMILES	KLK7 zymogen act	HIF activator	GC-A act	GC-B act	proKLK7 act conf	EDANS-DABCYL int	others
N#CCC[C@@H]1CC[C@]2(CCCN(S(=O)(=O)C3CCCCC3)C2)O1	-0.4	nt	1.0	-4.0	nt	nt
Cc1ccsc1C1Nc2ccccc2-c2nc3ccccc3n21 (stereo not given)	63.4*	2.0	18.6	17.8	-21.3	-18.9
O=C(N1CCC(n2nc(-c3ccccc3)oc2=O)CC1)C1(c2ccccc2)CCCC1	nt	nt	3.0	-4.8	nt	nt
CCCc1cc(=O)oc2c(C)c(OCC(=O)N3CCC[C@@H]3C(=O)O)ccc12	-1.2	-0.3	0.6	-1.1	nt	nt
CCOC(=O)N1CCN(C(=O)COC(=O)c2ccccc2NCCO)CC1	24.9*	-6.1	2.3	-2.0	27.8*	38.1*
CC(C)C(=O)Nc1ccc(-c2nc3ncccc3o2)cc1	14.4*	0.7	0.4	2.1	7.5	6.6*
CCCC(=O)Oc1ccc2c(C)cc(=O)oc2c1	655.6*	-0.5	5.2	-3.4	685.6*	706.4*
CC[C@]12c3[nH]c4cc(-c5ccco5)ccc4c3CCN1C(=O)[C@@H](CC(=O)NCCCOC)C[C@@H]2C(=O)N1CCN(C(=O)c2ccco2)CC1	136.7*	nt	5.7	4.7	102.7*	124.2*
CS(=O)(=O)N1CCN(C(=O)c2cc(-c3ccccc3)nc3ccccc23)CC1	-0.5	-0.2	-0.9	-1.0	nt	nt
N/C(=N\OC(=O)c1ccc(Cl)c([N+](=O)[O-])c1)c1ccccn1	0.3	1.5	2.2	-4.5	nt	nt
CC(C)(C)OC(=O)CN1c2cccc3cccc(c23)S1(=O)=O	12.9*	-1.3	-1.3	0.6	6.1	13.1*
Cc1cnc(-c2nnc(N(C)C(=O)C3CCOC3)s2)cn1 (stereo not given)	31.3*	0.5	0.4	-2.1	43.2*	45.7*
CSC[C@H](NC(=O)COc1cc2c(c3oc(=O)cc(C)c13)CCC(C)(C)O2)C(=O)O	23.7*	1.7	2.1	1.4	59.5*	64.3*
Cc1ccc(S(=O)(=O)NCCCc2ccc3c(c2)[C@]2(CCC[C@@H](OCc4ccccc4)[C@@H]2NC(=O)CCc2ccccc2)C(=O)N3Cc2ccccc2)cc1	-0.3	nt	1.2	-1.3	nt	nt
COc1ccccc1-c1nnc(N(C)C(=O)C2CCCO2)s1 (stereo not given)	17.8*	-0.3	0.9	-2.6	26.3*	26.2*
C[C@]12c3[nH]c4cc(-c5ccco5)ccc4c3CCN1C(=O)[C@@H](CC(=O)NCC13CC4CC(CC(C4)C1)C3)C[C@@H]2C(=O)N1CCOCC1	-11.6	nt	-5.9	0.2	nt	nt
CN(C)CCCNC(=O)C[C@H]1C[C@H](C(=O)N2CCOCC2)[C@@]2(CCC3CCCC3)c3[nH]c4cc(-c5ccco5)ccc4c3CCN2C1=O	68.2*	nt	2.6	-6.6	51.4*	51.1*
CCN(C(=O)COC(=O)c1ccccc1NCCO)C1CCS(=O)(=O)C1 (stereo not given)	25.5*	-0.2	2.1	2.3	32.0*	35.3*
COCCCNC(=O)/C(C#N)=C/c1c(N2CCN(C)CC2)nc2ccccn2c1=O	16.8*	1.3	2.1	-0.6	10.0	12.1*
O=C(NCCCc1ccccc1)[C@H](Cc1c[nH]c2ccccc12)NC1(C(=O)NCCc2c[nH]c3ccccc23)CCC1	nt	nt	-8.8	-5.6	nt	nt
Cc1ccc(-c2nc(-c3ccncc3)no2)cc1	-0.1	2.4	2.7	-2.4	nt	nt
Cc1oc2c(CN3CCOCC3)c(O)ccc2c(=O)c1-c1ccccc1	72.5*	-0.6	0.7	-2.5	22.6*	30.2*
CCOc1ccc2nc(N3CCOCC3)nc(C)c2c1	21.3*	2.3	-0.6	-0.2	-20.7	-31.9
